PubChem BioAssay AID592 (National Center for Advancing Translational Sciences (NCATS), 2007)
The campaign covered roughly 59,000 compounds. Fewer than 10 were called active. The rule behind the calls is not given here. Not all results are given here.

Assay: qHTS Assay for Spectroscopic Profiling in A647 Spectral Region
Conditions: Compound fluorescence, A647 channel (570/671 nm), Tris buffer; active compounds read high
Excerpt: NIH Molecular Libraries Screening Centers Network [MLSCN] NIH Chemical Genomics Center [NCGC] […] Occasionally, the artifactual effect may originate from the compounds own spectral or other biophysical properties which generally tend to track its assay concentration. Pre-screening/profiling the library with respect to the compounds spectral properties should help one exclude false positives early on. While the most informative fluorescent profiling data set is obtained by performing a full excitation and emission scan of each well by using a monochromator-based plate reader, such an approach is practical only on a very limited scale as scanning each well requires long time. An alternative approach, applied here, is to perform plate reader scans using selected excitation and emission wavelength pairs to generate a multidimensional relational database that correlates compound concentration and the respective relative fluorescence intensity at a given wavelength set. A standard curve of Alexa 647 (A647) present on each plate as six-point concentration series, was used to compute a normalized fluorescence response, termed dye-equivalent concentration, for each compound at each concentration.
NCGC Assay Protocol Summary: Buffer: 100 mM Tris buffer, pH 8.0 Dye standard plate: The wells in columns 1 through 4 of a Kalypsys polypropylene 1536-well compound plate were filled with standard solutions of fluorophore corresponding to the spectral region of interest. Solutions of A647 were placed in the following wells: AC1, AD1: 3 mM, AC2, AD2: 300 uM, AC3, AD3: 30 uM, AC4, AD4: zero (DMSO), AE1, AF1: 3 uM, AE2, AF2: 900 nM, AE3, AF3: 300 nM, AE4, AF4: zero (DMSO). Assay Steps: Six uL of buffer were dispensed to 1536-well Greiner black plates. Compounds and dye standards (23 nL) were transferred via Kalypsys PinTool. The plates were incubated for 15 min at room temperature, and then read on ViewLux (Perkin-Elmer) High-throughput CCD imager using 570 nm and 671 nm excitation and emission filter set. Keywords: NIH Roadmap, MLSCN, MLI, MLSMR, qHTS, NCGC, A647, A-647, Fluorescent Profiling.

Max dye-equivalent concentration, inactive:
O=c1c(-c2cccs2)nc2cnc(Oc3ccccc3)nc2n1-c1ccccc1 2.8 nM
COc1cc(C2C3C(=O)N(c4ccccc4)C(=O)C3ON2c2ccccc2)ccc1O (stereo not drawn) 30 nM
COc1ccc2oc(=O)c(C(=O)O)cc2c1 1 nM
O=C1N(Cc2ccc3c(c2)OCO3)c2ccccc2C1(O)c1c[nH]c2ccccc12 (stereo not drawn) 1 nM
O=C1CCC(C(=O)Nc2ccc(OC(F)F)cc2)N1 (stereo not drawn) 1 nM
CC(=O)N1CCC2(CCCN(c3ncccn3)C2)CC1 1 nM
Cc1ccccc1Nc1nnc(C)c(=O)[nH]1 45 nM
Cc1ccc(-n2c(N)c(C(=O)N3CCOCC3)sc2=S)c(C)c1 1 nM
CC(=O)OC(C(=O)NC1CCCCC1)c1ccccc1 (stereo not drawn) 30 nM
NC(=O)C1CCN(C(=O)c2ccc(C(F)(F)F)cc2)CC1 1 nM
COc1cccc(Cn2c(=O)c(C)nc3cnc(Oc4ccccc4)nc32)c1 1 nM
Cc1cccc(NC(=O)c2ccccc2NC(=O)C(C)(C)C)n1 39 nM
CCc1ccccc1NC1c2ccccc2C(=O)N1c1cccnc1 (stereo not drawn) 11 nM
CCOC(=O)c1c(C)nc(-c2ccccc2)nc1NC(=O)C(C)C 1 nM
Cc1nc(NCc2ccccc2)c(C(N)=O)c2c1COC(C)(C)C2 37 nM
COc1ccccc1CNC(=O)CCCn1c(=O)c2ccccc2n(CC(=O)NC2CCCC2)c1=O 28 nM
O=C(c1cccs1)N1CCN(C(=O)N2CCOCC2)CC1 9.6 nM
CC1Cc2nc(SCC(=O)Nc3ccccc3F)n(C)c(=O)c2S1 (stereo not drawn) 1 nM
COc1ccc2nccc(C(=O)O)c2c1 1 nM
CCn1c(=N)c(S(=O)(=O)c2ccc(F)cc2)cc2c(=O)n3ccccc3nc21 1.8 nM
O=C(CCCN1C(=O)CSc2ncccc21)N1CCN(c2cccc(C(F)(F)F)c2)CC1 6.4 nM
COc1ccc(C(=O)Nc2cccnc2)cc1C(=O)Nc1cccnc1 1.5 nM
OCCCN1c2ccccc2Nc2nnc(-c3ccccc3)cc21 20 nM
CCOC(=O)c1[nH]cnc1C(=O)NC1CCCCC1 1 nM
ClC(Cl)(Cl)C(N1CCN(c2ccccc2)CC1)N1CCN(c2ccccc2)CC1 1 nM
CN(Cc1ccco1)c1cc(-c2ccccc2C(F)(F)F)ncn1 1 nM
CC(=O)Oc1cccc(N2C(=O)CC(Nc3ccc(N4CCOCC4)cc3)C2=O)c1 (stereo not drawn) 1 nM
Cn1c(=O)[nH]c(=O)c2c1nc(N(CCO)Cc1ccccc1)n2Cc1ccccc1Cl 78 nM
Cn1cccc1C(=O)N1CCC2(CC1)CN(c1cccc(-c3ccccc3)c1)C2 18 nM
CCCCn1c(=S)[nH]c2ncccc2c1=O 1 nM
CC1(C)SC2c3ccccc3C(=O)N2[C@@H]1C(=O)NCc1ccco1 (stereo partly drawn) 1 nM
O=C(O)CN1C(=O)CC(Cc2ccccc2)C1=O (stereo not drawn) 1 nM
O=C(Cc1c(F)cccc1Cl)N1CCN(C(=O)c2ccco2)CC1 7.2 nM
CCCn1c(=O)c2[nH]c(-c3ccc(OCC(=O)NCCN)cc3)nc2n(CCC)c1=O 50 nM
O=c1[nH]c(=O)c2nc3ccccc3nc2[nH]1 49 nM
Cc1nc2nc3c(cn2n1)C(=O)CC(c1ccccc1)C3 (stereo not drawn) 28 nM
CSCC[C@H](NC(=O)NCc1cccs1)C(=O)O 3.7 nM
CN(C(=O)COc1nnc(-c2cccs2)c(-c2cccs2)n1)c1ccccc1 1 nM
Cc1cc(N2C(=O)C(=O)/C(=C(/O)c3ccccc3)C2c2cccc(Br)c2)no1 (stereo not drawn) 1.8 nM
C/C(N)=C(\C#N)C(=O)NCCc1ccccn1 39 nM
CCc1nnc(NC(=O)c2nc3nccc(C)n3n2)s1 18 nM
N#Cc1ccc(CSc2nnc(-c3ccccn3)n2-c2ccc(Cl)cc2)cc1 2.1 nM
Clc1ccc(C=Nc2ccc3c(c2)Cc2ccccc2-3)c(Cl)c1 3.2 nM
CN(C)CCCNC(=O)c1ccc2[nH]c3ccccc3c2c1 3 nM
CC(C)CSC[C@@H]1O[C@H](n2cnc3c(N)nccc32)[C@H](O)[C@@H]1O 13 nM
Cc1ccccc1Nc1nc(N)nc(CN2CCN(c3ccccn3)CC2)n1 44 nM
COc1ccc(C(c2nnnn2Cc2cccs2)N2CCN(c3ccccc3)CC2)cc1OC (stereo not drawn) 11 nM
COC(=O)CNC(=O)c1ccc2c(c1)S(=O)(=O)c1ccccc1C2=O 6.7 nM
O=C(O)c1ccc(C(=O)c2ccccc2C(=O)O)cc1C(=O)O 3.2 nM
O=C(O)CSCNC(=O)CC12CC3CC(CC(C3)C1)C2 1.2 nM
COc1cc(C(=O)N(Cc2ccc(N(C)C)cc2)C2CCS(=O)(=O)C2)cc(OC)c1OC (stereo not drawn) 8.2 nM
O=S(=O)(/C=C/c1ccccc1)NCCc1ccccn1 23 nM
Fc1ccccc1C(c1nnnn1Cc1ccc2c(c1)OCO2)N1CCN(Cc2ccccc2)CC1 (stereo not drawn) 3.5 nM
Cc1cc(C)nc(SCc2nnc(SCC(=O)OC3CCCCC3)o2)n1 1 nM
Cc1csc(NC(=O)C2CCCN2C(=O)OCC(C)C)n1 (stereo not drawn) 15 nM
N=C(CC(=O)Nc1ccccn1)c1ccccc1 36 nM
Cc1oc(C)c(C(=O)NCCCC(=O)O)c1C(=O)NCCCC(=O)O 15 nM
Cc1c(O)c(Br)c(C)c(O)c1Br (tested in a mixture with another compound) 36 nM
